The supplement of paper PMC3545927
The other results are listed elsewhere or left out. No count for the full screen is at hand.

Molecular target: furin, P09958
Test: furin cleavage Z-score vs untreated control; higher = more cleavage, active = 3.5 or more, inactive = 1 or less, 8 variable residues between constant flanks
Method in brief: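 Furin cleavage was scored on 8-mer peptides joined to a cDNA oligonucleotide and bound to magnetic beads at the N-terminus. Digestion with purified furin (1:10 enzyme:substrate, 0.01 ml, 50 mM HEPES pH 7.5, CaCl2, NaCl) lasted 7.5, 15 or 30 min. Freed DNA was tagged with adapters by PCR, sequenced and counted; the cleavage Z-score is the lowess-adjusted log count versus furin-free reactions, scaled by median absolute deviation.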

Sequence of furin, P09958 (P09958 whole entry): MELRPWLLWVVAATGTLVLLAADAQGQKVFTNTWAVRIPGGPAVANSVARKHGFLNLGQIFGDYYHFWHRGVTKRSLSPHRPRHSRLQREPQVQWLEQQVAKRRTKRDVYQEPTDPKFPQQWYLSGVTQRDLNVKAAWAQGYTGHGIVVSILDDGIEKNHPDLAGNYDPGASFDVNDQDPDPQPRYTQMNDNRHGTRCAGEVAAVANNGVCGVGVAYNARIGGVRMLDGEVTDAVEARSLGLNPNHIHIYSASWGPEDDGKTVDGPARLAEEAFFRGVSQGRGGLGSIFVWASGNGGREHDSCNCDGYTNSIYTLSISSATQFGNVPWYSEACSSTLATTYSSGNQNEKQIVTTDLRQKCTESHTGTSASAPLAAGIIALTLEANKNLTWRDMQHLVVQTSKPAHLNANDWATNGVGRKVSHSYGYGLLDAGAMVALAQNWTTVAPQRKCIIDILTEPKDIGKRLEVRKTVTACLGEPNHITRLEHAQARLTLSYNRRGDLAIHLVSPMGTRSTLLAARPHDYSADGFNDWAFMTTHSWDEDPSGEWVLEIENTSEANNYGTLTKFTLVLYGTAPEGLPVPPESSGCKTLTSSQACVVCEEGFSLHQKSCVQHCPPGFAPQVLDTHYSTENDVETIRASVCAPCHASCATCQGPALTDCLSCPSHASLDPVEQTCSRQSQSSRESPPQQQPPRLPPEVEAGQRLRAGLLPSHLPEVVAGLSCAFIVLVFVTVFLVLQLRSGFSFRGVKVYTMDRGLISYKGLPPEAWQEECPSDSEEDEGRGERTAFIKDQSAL

Sequence | furin cleavage Z-score (7.5 min) | furin cleavage Z-score (15 min) | furin cleavage Z-score (30 min)
CAMKECSQHLAGNASASA [HC1694] | -0.048 (inactive) | -0.457 (inactive) | -0.785 (inactive)
CATTPCSNSWAGNASASA [HC1901] | 0.617 (inactive) | 0.249 (inactive) | 1.55
CAEKKRKFIKAGNASASA [FS-2119] | -0.691 (inactive) | -0.493 (inactive) | -0.629 (inactive)
CARQKREWVKAGNASASA [FS-2753] | 3.59 (active) | 6.92 (active) | 8.88 (active)
CARQKREWIKAGNASASA [FS-2752] | 4.32 (active) | 5.62 (active) | 9.03 (active)
CAMEECWQHLAGNASASA [HC27] | 1.1 | 1.46 | 0.479 (inactive)
CAYSPGEINRAGNASASA [HC1609] | -1.45 (inactive) | 1.01 | -0.452 (inactive)
CAEVDCHRPSAGNASASA [HC2351] | 0.842 (inactive) | 0.436 (inactive) | 0.244 (inactive)
CAQGSRSLTPAGNASASA [HC718] | 0.532 (inactive) | -0.507 (inactive) | 0.396 (inactive)
CATGLIHLHQAGNASASA [HC504] | 0.174 (inactive) | 0.0378 (inactive) | -0.549 (inactive)
CARPSRSISLAGNASASA [FS-3027] | 3.14 | 4.81 (active) | 5.36 (active)
CARPSRSGGRAGNASASA [FS-2287] | -1.07 (inactive) | -0.551 (inactive) | -0.606 (inactive)
CARISRSISEAGNASASA [FS-2033] | 7.46 (active) | 8.18 (active) | 7.34 (active)
CARATRKTSEAGNASASA [HC184] | -0.121 (inactive) | -1.01 (inactive) | -1.25 (inactive)
CARISRSLHQAGNASASA [FS-3190] | 6.79 (active) | 8.81 (active) | 8.11 (active)
CARKKKSISLAGNASASA [FS-1855] | 0.218 (inactive) | 1.42 | 3.47
CADQLEQALDAGNASASA [HC1589] | -1.05 (inactive) | -1.96 (inactive) | -1.11 (inactive)
CATHVTGGSAAGNASASA [HC353] | -0.463 (inactive) | -0.337 (inactive) | -2.02 (inactive)
CAKDVVCCSMAGNASASA [HC2114] | 0.322 (inactive) | 0.43 (inactive) | -1.58 (inactive)
CADSVDAKPDAGNASASA [CS1] | -0.899 (inactive) | -0.697 (inactive) | -0.815 (inactive)
CAPTTRVRRRAGNASASA [FS-702] | 9.76 (active) | 10.9 (active) | 9.44 (active)
CAGPGRVRRRAGNASASA [FS-28] | 8.24 (active) | 9.49 (active) | 7.22 (active)
CAPSPRQARRAGNASASA [FS-1246] | 0.263 (inactive) | 2.43 | 2.92
CARQRRVRRRAGNASASA [FS-1160] | 6.79 (active) | 6.89 (active) | 6.35 (active)
CARQRRVPGNAGNASASA [FS-2768] | 1.18 | -0.0341 (inactive) | 0.472 (inactive)
CARQRRIYKTAGNASASA [FS-2590] | -1.61 (inactive) | -1.71 (inactive) | -0.22 (inactive)
CARIKKWLEHAGNASASA [FS-1721] | -1.04 (inactive) | 0.181 (inactive) | 1.15
